Laboratory results as given in the supplement of paper PMC11172423.
Values without a mark were called inactive.

Key:
[1] = test system: Falciformispora senegalensis CBS197.79; assay: growth relative to untreated control; higher = less inhibition, active = 20 or less
In short: (§1)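 Compound at 100 or 25 µM was applied for 7 days at 37 °C to hyphal fragments of M. mycetomatis MM55 or F. senegalensis CBS197.79 in 96-well plates. Fragments were suspended in colourless RPMI 1640 with L-glutamine and MOPS at 68–72% transmission at 660 nm, and viability was read with MTS (2 h, 490 nm) or resazurin (600 nm). Growth is reported as blank-corrected metabolic activity relative to the blank-corrected untreated growth control.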

[2] = test system: Madurella mycetomatis MM55; assay: as above
In short: as §1

SMILES: C[C@H](Cn1cnc2c(N)ncnc21)OCP(=O)(O)O
- growth ([1]; 25 µM): 105%
- growth ([1]; 100 µM): 107%
- growth ([2]; 25 µM): 89.4%
- growth ([2]; 100 µM): 81.3%

SMILES: CCC1=C(c2ccc(C)cc2)S(=O)(=O)N=C1N1CCC(C(=O)NCCN2CCCCC2C)CC1 (stereo unspecified)
- growth ([1]; 25 µM): 86.3%
- growth ([1]; 100 µM): 88.6%
- growth ([2]; 25 µM): 88%
- growth ([2]; 100 µM): 81.9%

SMILES: CCS(=O)(=O)N1CC(CC#N)(n2cc(-c3ncnc4[nH]ccc34)cn2)C1
- growth ([1]; 25 µM): 102%
- growth ([1]; 100 µM): 104%
- growth ([2]; 25 µM): 94.3%
- growth ([2]; 100 µM): 80.3%

SMILES: O=C(Nc1ncccc1O)c1ccc(S(=O)(=O)NCCc2cccs2)cc1
- growth ([1]; 25 µM): 88.7%
- growth ([1]; 100 µM): 88.7%
- growth ([2]; 25 µM): 128%
- growth ([2]; 100 µM): 70.6%

SMILES: O=C(NCc1ccco1)c1ccc2[nH]c(COc3ccc(C45CC6CC(CC(C6)C4)C5)cc3)nc2c1
- growth ([1]; 25 µM): 97.5%
- growth ([1]; 100 µM): 84.5%
- growth ([2]; 25 µM): 87.5%
- growth ([2]; 100 µM): 168%

SMILES: NC1(c2ccc(-c3nc4ccn5c(O)nnc5c4cc3-c3ccccc3)cc2)CCC1
- growth ([1]; 25 µM): 104%
- growth ([1]; 100 µM): 14% (active)
- growth ([2]; 25 µM): 79.3%
- growth ([2]; 100 µM): 3.13% (active)

SMILES: N#Cc1ccc(-c2ccc3nc(Oc4ccc(C(F)(F)F)cn4)cn3c2)nc1
- growth ([1]; 25 µM): 101%
- growth ([1]; 100 µM): 109%
- growth ([2]; 25 µM): 32.3%
- growth ([2]; 100 µM): 82.2%

SMILES: CC(C)(C)c1nc(-c2cccc(NS(=O)(=O)c3c(F)cccc3F)c2F)c(-c2ccnc(N)n2)s1
- growth ([1]; 25 µM): 101%
- growth ([1]; 100 µM): 104%
- growth ([2]; 25 µM): 103%
- growth ([2]; 100 µM): 82.4%

SMILES: CN[C@@H]1[C@H](O)[C@H](NC)[C@H]2O[C@@]3(O)C(=O)C[C@@H](C)O[C@H]3O[C@@H]2[C@H]1O
- growth ([1]; 25 µM): 105%
- growth ([1]; 100 µM): 102%
- growth ([2]; 25 µM): 99.5%
- growth ([2]; 100 µM): 71.3%

SMILES: COc1ccc(-c2ccc3c(-c4ccc(F)cc4)cnc(N)c3c2)cn1
- growth ([1]; 25 µM): 94.3%
- growth ([1]; 100 µM): 75.2%
- growth ([2]; 25 µM): 88.1%
- growth ([2]; 100 µM): 38.6%

SMILES: Oc1ccccc1CCNC1CCc2ccc(F)cc21 (stereo unspecified)
- growth ([1]; 25 µM): 107%
- growth ([1]; 100 µM): 115%
- growth ([2]; 25 µM): 32.8%
- growth ([2]; 100 µM): 34%

SMILES: O=C(c1ccc(Nc2nccc(-c3ccc(Cl)cc3)n2)cc1)N1CCS(=O)(=O)CC1
- growth ([1]; 25 µM): 80.5%
- growth ([1]; 100 µM): 98.8%
- growth ([2]; 25 µM): 76.8%
- growth ([2]; 100 µM): 81.3%

SMILES: COc1cccc2c1C(=O)c1c(O)c3c(c(O)c1C2=O)C[C@@](O)(C(=O)CO)C[C@@H]3O[C@H]1C[C@H](N)[C@H](O)[C@H](C)O1
- growth ([1]; 25 µM): 94.8%
- growth ([1]; 100 µM): 96.3%
- growth ([2]; 25 µM): 116%
- growth ([2]; 100 µM): 72.5%

SMILES: CCN1CCN(Cc2ccc(Nc3ncc(F)c(-c4cc(F)c5nc(C)n(C(C)C)c5c4)n3)nc2)CC1
- growth ([1]; 25 µM): 101%
- growth ([1]; 100 µM): 105%
- growth ([2]; 25 µM): 80.5%
- growth ([2]; 100 µM): 85.2%

SMILES: CN1CCC(Oc2nc(Nc3ccccc3)nc3[nH]cc(-c4cnn(C)c4)c23)CC1
- growth ([1]; 25 µM): 89%
- growth ([1]; 100 µM): 79%
- growth ([2]; 25 µM): 78.3%
- growth ([2]; 100 µM): 17.9% (active)

SMILES: O=C1NCN(c2ccccc2)C12CCN(CCCC(c1ccc(F)cc1)c1ccc(F)cc1)CC2
- growth ([1]; 25 µM): 3.66% (active)
- growth ([1]; 100 µM): 14.7% (active)
- growth ([2]; 25 µM): 7.29% (active)
- growth ([2]; 100 µM): 5.27% (active)

SMILES: CCOc1ccc(-c2ccnc(Nc3cncc(OC)c3)n2)cc1C#N
- growth ([1]; 25 µM): 100%
- growth ([1]; 100 µM): 86.8%
- growth ([2]; 25 µM): 88.5%
- growth ([2]; 100 µM): 68.7%

SMILES: OC1(CN2CCC(Oc3cccc(C(F)(F)F)c3)CC2)CCNC1 (stereo unspecified)
- growth ([1]; 25 µM): 98.5%
- growth ([1]; 100 µM): 19.1% (active)
- growth ([2]; 25 µM): 5.37% (active)
- growth ([2]; 100 µM): 12.9% (active)

SMILES: CO[C@H]1C[C@H](O[C@@H]2/C(C)=C/C[C@@H]3C[C@@H](C[C@]4(CC[C@H](C)[C@@H](C5CCCCC5)O4)O3)OC(=O)[C@@H]3C=C(C)/C(=N/O)[C@H]4OC/C(=C\C=C\[C@@H]2C)[C@]43O)O[C@@H](C)[C@@H]1O
- growth ([1]; 25 µM): 97.5%
- growth ([1]; 100 µM): 89.3%
- growth ([2]; 25 µM): 88.8%
- growth ([2]; 100 µM): 111%

SMILES: O=C(Nc1ncccc1O)c1ccc(Cn2cccn2)cc1
- growth ([1]; 25 µM): 87.3%
- growth ([1]; 100 µM): 86.4%
- growth ([2]; 25 µM): 93.2%
- growth ([2]; 100 µM): 123%

SMILES: O[C@@H](CNC[C@H](O)[C@H]1CCc2cc(F)ccc2O1)[C@@H]1CCc2cc(F)ccc2O1
- growth ([1]; 25 µM): 5.42% (active)
- growth ([1]; 100 µM): 12.3% (active)
- growth ([2]; 25 µM): 5.79% (active)
- growth ([2]; 100 µM): 3.82% (active)

SMILES: Cc1nc2ccccn2c1C1(O)C(=O)Nc2c(Cl)cc(Cl)cc21 (stereo unspecified)
- growth ([1]; 25 µM): 101%
- growth ([1]; 100 µM): 118%
- growth ([2]; 25 µM): 99.3%
- growth ([2]; 100 µM): 111%

SMILES: CN(C)CCOc1ccc2nc(-c3cccc(OCc4ccccc4)c3)[nH]c2c1C#N
- growth ([1]; 25 µM): 50.2%
- growth ([1]; 100 µM): 11.4% (active)
- growth ([2]; 25 µM): 4.87% (active)
- growth ([2]; 100 µM): 5.16% (active)

SMILES: Nc1nc(C2CC2)cn1CC(O)c1ccc(Cl)cc1Cl (stereo unspecified)
- growth ([1]; 25 µM): 86%
- growth ([1]; 100 µM): 73.7%
- growth ([2]; 25 µM): 83.6%
- growth ([2]; 100 µM): 83.2%

SMILES: Nc1nc2ccccc2n1CC(O)c1ccc(Cl)cc1Cl (stereo unspecified)
- growth ([1]; 25 µM): 82.1%
- growth ([1]; 100 µM): 30.8%
- growth ([2]; 25 µM): 95.4%
- growth ([2]; 100 µM): 6.46% (active)

SMILES: N#Cc1cccc(C(=O)NC2CCN(c3ccnc(Nc4ccc(F)cc4)n3)C2)c1 (stereo unspecified)
- growth ([1]; 25 µM): 89.5%
- growth ([1]; 100 µM): 88.1%
- growth ([2]; 25 µM): 84.1%
- growth ([2]; 100 µM): 85.8%

SMILES: O=C(Nc1cccc(Cl)c1)c1ccnc(N2CCC(N3CCCC3)CC2)c1
- growth ([1]; 25 µM): 95.5%
- growth ([1]; 100 µM): 28.1%
- growth ([2]; 25 µM): 73.7%
- growth ([2]; 100 µM): 5.81% (active)

SMILES: CC(C)CC(NCCc1ccccc1O)c1ccccn1 (stereo unspecified)
- growth ([1]; 25 µM): 99.8%
- growth ([1]; 100 µM): 78.8%
- growth ([2]; 25 µM): 41.8%
- growth ([2]; 100 µM): 41.6%

SMILES: CCn1cnc2c(N3CCCC(c4ccncc4)C3)ncnc21 (stereo unspecified)
- growth ([1]; 25 µM): 99.7%
- growth ([1]; 100 µM): 94.6%
- growth ([2]; 25 µM): 84.4%
- growth ([2]; 100 µM): 62.5%

SMILES: CC(N)CCn1c(Nc2cc(Cl)cc(C(F)(F)F)c2)nc2cnc(NC3CCCC3)nc21 (stereo unspecified)
- growth ([1]; 25 µM): 10.9% (active)
- growth ([1]; 100 µM): 17.2% (active)
- growth ([2]; 25 µM): 11.2% (active)
- growth ([2]; 100 µM): 7.25% (active)

SMILES: Nc1nc(Nc2ccc3c(c2)CC[C@@H](N2CCCC2)CC3)nn1-c1cc2c(nn1)-c1ccccc1CCC2
- growth ([1]; 25 µM): -3.21% (active)
- growth ([1]; 100 µM): 5.2% (active)
- growth ([2]; 25 µM): 4.07% (active)
- growth ([2]; 100 µM): 4.45% (active)

SMILES: CCCN1CCC=C(c2cc(-c3ccc(C)cc3)no2)C1
- growth ([1]; 25 µM): 103%
- growth ([1]; 100 µM): 16.5% (active)
- growth ([2]; 25 µM): 92.6%
- growth ([2]; 100 µM): 4.88% (active)

SMILES: CCCCN(CCCC)CCC(O)c1cc2c(Cl)cc(Cl)cc2c2cc(C(F)(F)F)ccc12 (stereo unspecified)
- growth ([1]; 25 µM): 98.2%
- growth ([1]; 100 µM): 106%
- growth ([2]; 25 µM): 75.6%
- growth ([2]; 100 µM): 77.3%

SMILES: COC(=O)[C@@]1(c2ccc(C)cc2)C[C@H]1CN1CCC(O)(c2ccccc2)CC1
- growth ([1]; 25 µM): 95.2%
- growth ([1]; 100 µM): 97.4%
- growth ([2]; 25 µM): 77.2%
- growth ([2]; 100 µM): 72.2%

SMILES: CN(C)C1CC(NC(=O)c2ccc(Nc3nccc(-c4ccc(Cl)c(C(F)(F)F)c4)n3)cc2)C1 (stereo unspecified)
- growth ([1]; 25 µM): 96.6%
- growth ([1]; 100 µM): 102%
- growth ([2]; 25 µM): 7.71% (active)
- growth ([2]; 100 µM): 6.2% (active)

SMILES: CCOc1ccc(Cc2nccc3cc(OCC)c(OCC)cc23)cc1OCC
- growth ([1]; 25 µM): 108%
- growth ([1]; 100 µM): 105%
- growth ([2]; 25 µM): 80.9%
- growth ([2]; 100 µM): 83%

SMILES: Cc1ccc(-c2ccc(C3(CN)CCOCC3)cc2)cn1
- growth ([1]; 25 µM): 59%
- growth ([1]; 100 µM): 25.4%
- growth ([2]; 25 µM): 41.4%
- growth ([2]; 100 µM): 6.97% (active)

SMILES: CCOc1ccc(C=C2NCCc3cc(OCC)c(OCC)cc32)cc1OCC
- growth ([1]; 25 µM): 112%
- growth ([1]; 100 µM): 106%
- growth ([2]; 25 µM): 73.2%
- growth ([2]; 100 µM): 48%

SMILES: CCCCCCO[C@@H](C)c1cccc(-c2csc(NC(=O)c3cc(Cl)c(/C=C(\C)C(=O)O)c(Cl)c3)n2)c1OC
- growth ([1]; 25 µM): 80%
- growth ([1]; 100 µM): 105%
- growth ([2]; 25 µM): 81%
- growth ([2]; 100 µM): 85.9%
